Measurements as given in paper PMC7862700, “An all-to-all approach to the identification of sequence-specific readers for epigenetic DNA modifications on cytosine”.

Columns and labels:
Assay in all cases: DAPPL (digital affinity profiling via proximity ligation, sequencing); 10 mM Tris-HCl pH 7.5, 50 mM NaCl, 1 mM DTT, 4% glycerol, room temperature, 30 min; GST-TFs on glutathione beads, 16-mer random dsDNA library, 0.1% formaldehyde crosslink after washing; high values mean tight binding
GABPA = target: T1, GABPA (Homo sapiens, UniProt Q06546 1-454); settings: protein: recombinant; tags: N-terminal GST; dsDNA, one strand shown
T1 sequence: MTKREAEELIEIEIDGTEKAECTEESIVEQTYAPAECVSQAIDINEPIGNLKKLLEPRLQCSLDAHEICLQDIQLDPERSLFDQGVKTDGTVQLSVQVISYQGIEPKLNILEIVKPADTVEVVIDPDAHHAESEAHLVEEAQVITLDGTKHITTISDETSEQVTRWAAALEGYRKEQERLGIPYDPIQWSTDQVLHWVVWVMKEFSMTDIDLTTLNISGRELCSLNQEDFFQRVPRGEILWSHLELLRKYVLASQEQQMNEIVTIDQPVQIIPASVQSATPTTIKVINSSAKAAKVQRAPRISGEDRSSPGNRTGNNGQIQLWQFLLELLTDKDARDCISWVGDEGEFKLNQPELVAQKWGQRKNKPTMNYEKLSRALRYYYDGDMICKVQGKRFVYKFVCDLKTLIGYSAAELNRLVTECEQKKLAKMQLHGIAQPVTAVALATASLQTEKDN
How it was run: (§1)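 Binding signal is each hexamer's read frequency for a factor divided by its frequency in the tag-only sample. The factors were GST-fused human transcription factors from yeast, captured on glutathione beads, DNA-barcoded and pooled with that sample. Pools were incubated with 200 nmole of a random double-stranded 16-mer DNA library in Tris/NaCl/DTT/glycerol buffer at room temperature for 30 min, then washed, crosslinked with 0.1% formaldehyde, proximity-ligated with BsaI/T4 ligase (1 h, 37 °C), PCR-amplified and sequenced on an Illumina NextSeq500.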

ERG = target: T2, ERG (Homo sapiens, UniProt P11308 1-479); settings: protein: recombinant; tags: N-terminal GST; dsDNA, one strand shown
T2 sequence: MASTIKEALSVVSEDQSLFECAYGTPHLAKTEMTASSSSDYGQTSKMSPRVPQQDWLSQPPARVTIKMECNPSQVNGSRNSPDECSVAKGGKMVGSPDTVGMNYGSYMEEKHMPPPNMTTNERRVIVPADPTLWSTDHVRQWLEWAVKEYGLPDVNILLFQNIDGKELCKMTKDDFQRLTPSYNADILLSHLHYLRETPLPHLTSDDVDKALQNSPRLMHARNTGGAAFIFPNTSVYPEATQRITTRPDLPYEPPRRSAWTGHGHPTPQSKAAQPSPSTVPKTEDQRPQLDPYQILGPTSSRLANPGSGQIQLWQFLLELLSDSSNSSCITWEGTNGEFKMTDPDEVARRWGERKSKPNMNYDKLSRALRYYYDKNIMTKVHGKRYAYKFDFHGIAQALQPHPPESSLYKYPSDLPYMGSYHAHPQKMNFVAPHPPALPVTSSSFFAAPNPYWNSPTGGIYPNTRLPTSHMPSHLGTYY
How it was run: as §1

FEV = target: T3, FEV (Homo sapiens, UniProt Q99581 1-238); settings: protein: recombinant; tags: N-terminal GST; dsDNA, one strand shown
T3 sequence: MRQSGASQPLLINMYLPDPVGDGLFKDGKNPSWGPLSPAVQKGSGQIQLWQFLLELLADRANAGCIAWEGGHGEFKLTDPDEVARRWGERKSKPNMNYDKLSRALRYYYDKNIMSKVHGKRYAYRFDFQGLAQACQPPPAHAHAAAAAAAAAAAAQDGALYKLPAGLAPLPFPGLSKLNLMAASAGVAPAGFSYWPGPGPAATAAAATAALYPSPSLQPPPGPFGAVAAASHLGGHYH
How it was run: as §1

HSF1 = HSF1 (Homo sapiens, UniProt Q00613 1-529); settings: protein: recombinant; tags: N-terminal GST; chain copies: 3; dsDNA, one strand shown
Sequence of HSF1 (Q00613 whole entry): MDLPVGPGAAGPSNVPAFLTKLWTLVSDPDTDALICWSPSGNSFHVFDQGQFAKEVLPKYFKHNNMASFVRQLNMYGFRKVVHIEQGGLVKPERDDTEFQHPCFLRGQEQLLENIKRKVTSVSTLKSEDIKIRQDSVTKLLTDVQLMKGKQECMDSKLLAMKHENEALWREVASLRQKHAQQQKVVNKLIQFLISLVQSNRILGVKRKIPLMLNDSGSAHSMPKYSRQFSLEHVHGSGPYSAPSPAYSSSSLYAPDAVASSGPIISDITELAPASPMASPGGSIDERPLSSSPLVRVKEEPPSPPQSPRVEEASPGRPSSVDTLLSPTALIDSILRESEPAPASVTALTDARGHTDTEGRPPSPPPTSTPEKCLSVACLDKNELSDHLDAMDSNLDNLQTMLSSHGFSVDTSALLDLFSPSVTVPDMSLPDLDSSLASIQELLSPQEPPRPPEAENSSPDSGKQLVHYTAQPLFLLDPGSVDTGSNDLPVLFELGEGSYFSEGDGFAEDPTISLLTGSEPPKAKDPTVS
How it was run: as §1

SPIC = target: T4, SPIC (Homo sapiens, UniProt Q8N5J4 1-248); settings: protein: recombinant; tags: N-terminal GST; dsDNA, one strand shown
T4 sequence: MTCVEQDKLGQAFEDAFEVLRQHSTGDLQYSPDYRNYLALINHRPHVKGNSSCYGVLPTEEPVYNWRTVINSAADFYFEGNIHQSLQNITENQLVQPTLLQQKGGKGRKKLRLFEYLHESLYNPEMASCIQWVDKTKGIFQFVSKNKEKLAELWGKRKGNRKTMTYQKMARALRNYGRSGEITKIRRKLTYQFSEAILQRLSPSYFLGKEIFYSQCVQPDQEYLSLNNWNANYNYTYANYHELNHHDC
How it was run: as §1

CRX = CRX (Homo sapiens, UniProt O43186 1-299); settings: protein: recombinant; tags: N-terminal GST; dsDNA, one strand shown
Sequence of CRX (O43186 whole entry): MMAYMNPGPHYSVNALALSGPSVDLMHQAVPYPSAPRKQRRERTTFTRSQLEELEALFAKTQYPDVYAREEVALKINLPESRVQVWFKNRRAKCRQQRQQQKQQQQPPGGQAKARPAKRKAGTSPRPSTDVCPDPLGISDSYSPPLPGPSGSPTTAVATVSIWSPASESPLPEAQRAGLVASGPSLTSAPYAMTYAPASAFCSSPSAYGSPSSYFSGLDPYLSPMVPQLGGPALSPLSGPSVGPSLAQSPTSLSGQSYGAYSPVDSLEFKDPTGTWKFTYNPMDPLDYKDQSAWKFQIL
How it was run: as §1

ETV1 = ETV1 (Homo sapiens, UniProt P50549 1-477); settings: protein: recombinant; tags: N-terminal GST; dsDNA, one strand shown
Sequence of ETV1 (P50549 whole entry): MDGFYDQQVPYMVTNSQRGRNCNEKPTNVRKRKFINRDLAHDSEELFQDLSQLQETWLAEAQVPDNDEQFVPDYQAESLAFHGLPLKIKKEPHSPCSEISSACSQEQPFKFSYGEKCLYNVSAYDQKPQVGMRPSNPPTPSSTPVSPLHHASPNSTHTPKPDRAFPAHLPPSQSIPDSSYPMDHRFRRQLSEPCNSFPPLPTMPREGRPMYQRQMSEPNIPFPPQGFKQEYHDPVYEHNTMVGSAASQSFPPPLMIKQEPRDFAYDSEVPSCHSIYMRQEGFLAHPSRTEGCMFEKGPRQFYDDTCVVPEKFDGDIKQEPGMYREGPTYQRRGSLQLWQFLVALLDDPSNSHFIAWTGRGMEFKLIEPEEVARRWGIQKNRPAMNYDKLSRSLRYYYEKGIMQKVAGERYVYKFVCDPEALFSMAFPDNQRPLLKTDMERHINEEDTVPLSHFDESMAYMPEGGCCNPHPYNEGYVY
How it was run: as §1

ERF = target: T5, ERF (Homo sapiens, UniProt P50548 1-548); settings: protein: recombinant; tags: N-terminal GST; dsDNA, one strand shown
T5 sequence: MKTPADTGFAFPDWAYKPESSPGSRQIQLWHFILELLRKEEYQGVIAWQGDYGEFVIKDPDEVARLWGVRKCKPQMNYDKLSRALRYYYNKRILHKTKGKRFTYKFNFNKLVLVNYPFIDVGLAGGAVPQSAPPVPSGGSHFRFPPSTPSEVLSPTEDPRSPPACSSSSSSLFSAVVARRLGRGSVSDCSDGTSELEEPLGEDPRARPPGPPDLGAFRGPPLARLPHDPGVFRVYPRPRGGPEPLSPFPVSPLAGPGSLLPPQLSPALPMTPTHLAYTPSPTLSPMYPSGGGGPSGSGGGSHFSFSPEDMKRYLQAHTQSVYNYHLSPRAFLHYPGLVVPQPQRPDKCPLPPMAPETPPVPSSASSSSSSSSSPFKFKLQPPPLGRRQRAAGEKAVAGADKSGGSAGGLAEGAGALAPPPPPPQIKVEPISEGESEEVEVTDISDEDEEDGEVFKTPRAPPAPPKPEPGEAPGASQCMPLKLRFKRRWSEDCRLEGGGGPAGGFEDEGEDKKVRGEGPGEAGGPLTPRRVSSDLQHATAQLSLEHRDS
How it was run: as §1

ETV3L = target: T6, ETV3L (Homo sapiens, UniProt Q6ZN32 1-361); settings: protein: recombinant; tags: N-terminal GST; dsDNA, one strand shown
T6 sequence: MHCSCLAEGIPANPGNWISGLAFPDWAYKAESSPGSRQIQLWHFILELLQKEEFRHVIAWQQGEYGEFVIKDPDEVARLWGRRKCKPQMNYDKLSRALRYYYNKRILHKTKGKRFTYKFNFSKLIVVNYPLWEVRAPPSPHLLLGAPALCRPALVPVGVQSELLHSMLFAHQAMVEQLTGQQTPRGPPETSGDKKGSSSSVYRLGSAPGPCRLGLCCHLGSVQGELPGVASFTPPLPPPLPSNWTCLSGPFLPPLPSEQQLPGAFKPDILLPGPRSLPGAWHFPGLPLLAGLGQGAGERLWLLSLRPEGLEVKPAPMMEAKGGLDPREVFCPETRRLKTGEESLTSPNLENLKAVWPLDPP
How it was run: as §1

ETS2 = target: T7, ETS2 (Homo sapiens, UniProt P15036 1-469); settings: protein: recombinant; tags: N-terminal GST; dsDNA, one strand shown
T7 sequence: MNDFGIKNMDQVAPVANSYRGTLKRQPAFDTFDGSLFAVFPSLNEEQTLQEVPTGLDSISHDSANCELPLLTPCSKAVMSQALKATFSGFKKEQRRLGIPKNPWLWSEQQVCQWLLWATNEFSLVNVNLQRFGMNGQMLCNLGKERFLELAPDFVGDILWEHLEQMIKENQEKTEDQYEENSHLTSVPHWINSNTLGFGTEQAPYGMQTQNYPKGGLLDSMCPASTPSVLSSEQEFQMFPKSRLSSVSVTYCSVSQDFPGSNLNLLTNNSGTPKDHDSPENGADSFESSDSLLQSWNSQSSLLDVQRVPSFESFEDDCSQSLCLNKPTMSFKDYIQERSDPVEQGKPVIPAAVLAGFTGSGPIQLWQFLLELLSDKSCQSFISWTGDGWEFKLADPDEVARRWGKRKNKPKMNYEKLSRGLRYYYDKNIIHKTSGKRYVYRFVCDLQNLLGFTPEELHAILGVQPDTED
How it was run: as §1

ETV7 = target: T8, ETV7 (Homo sapiens, UniProt Q9Y603 1-341); settings: protein: recombinant; tags: N-terminal GST; dsDNA, one strand shown
T8 sequence: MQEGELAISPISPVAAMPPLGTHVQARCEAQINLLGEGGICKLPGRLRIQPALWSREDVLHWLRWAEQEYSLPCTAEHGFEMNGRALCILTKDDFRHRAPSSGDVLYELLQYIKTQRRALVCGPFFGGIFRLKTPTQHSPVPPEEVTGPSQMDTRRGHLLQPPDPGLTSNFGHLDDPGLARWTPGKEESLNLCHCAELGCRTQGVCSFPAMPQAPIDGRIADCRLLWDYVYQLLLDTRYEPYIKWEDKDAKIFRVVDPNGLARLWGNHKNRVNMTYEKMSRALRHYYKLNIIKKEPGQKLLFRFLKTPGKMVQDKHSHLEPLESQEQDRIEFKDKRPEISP
How it was run: as §1

ELK3 = target: T9, ELK3 (Homo sapiens, UniProt P41970 1-407); settings: protein: recombinant; tags: N-terminal GST; dsDNA, one strand shown
T9 sequence: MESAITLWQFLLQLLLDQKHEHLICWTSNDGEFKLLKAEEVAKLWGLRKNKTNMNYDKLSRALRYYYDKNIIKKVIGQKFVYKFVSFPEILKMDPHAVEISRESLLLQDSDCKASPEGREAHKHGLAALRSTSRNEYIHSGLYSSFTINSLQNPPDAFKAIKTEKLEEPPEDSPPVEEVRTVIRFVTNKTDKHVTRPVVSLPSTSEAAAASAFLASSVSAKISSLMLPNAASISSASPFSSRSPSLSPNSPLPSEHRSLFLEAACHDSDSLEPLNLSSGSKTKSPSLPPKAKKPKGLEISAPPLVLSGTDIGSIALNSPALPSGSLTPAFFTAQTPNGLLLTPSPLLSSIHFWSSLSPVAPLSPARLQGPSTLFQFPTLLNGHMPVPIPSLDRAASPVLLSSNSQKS
How it was run: as §1

ELK4 = target: T10, ELK4 (Homo sapiens, UniProt P28324-2 1-405); settings: protein: recombinant; tags: N-terminal GST; dsDNA, one strand shown
T10 sequence: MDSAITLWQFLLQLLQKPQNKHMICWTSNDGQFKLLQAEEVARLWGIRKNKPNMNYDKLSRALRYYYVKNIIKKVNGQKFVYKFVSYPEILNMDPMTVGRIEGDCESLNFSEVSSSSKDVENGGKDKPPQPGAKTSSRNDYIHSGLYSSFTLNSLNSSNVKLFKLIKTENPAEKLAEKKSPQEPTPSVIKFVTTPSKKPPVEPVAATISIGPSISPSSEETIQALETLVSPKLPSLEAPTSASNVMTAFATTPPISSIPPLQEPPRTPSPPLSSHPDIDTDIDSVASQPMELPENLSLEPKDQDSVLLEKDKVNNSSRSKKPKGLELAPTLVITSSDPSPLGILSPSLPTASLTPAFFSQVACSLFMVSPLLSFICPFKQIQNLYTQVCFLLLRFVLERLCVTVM
How it was run: as §1

ELF3 = target: T11, ELF3 (Homo sapiens, UniProt P78545 1-371); settings: protein: recombinant; tags: N-terminal GST; dsDNA, one strand shown
T11 sequence: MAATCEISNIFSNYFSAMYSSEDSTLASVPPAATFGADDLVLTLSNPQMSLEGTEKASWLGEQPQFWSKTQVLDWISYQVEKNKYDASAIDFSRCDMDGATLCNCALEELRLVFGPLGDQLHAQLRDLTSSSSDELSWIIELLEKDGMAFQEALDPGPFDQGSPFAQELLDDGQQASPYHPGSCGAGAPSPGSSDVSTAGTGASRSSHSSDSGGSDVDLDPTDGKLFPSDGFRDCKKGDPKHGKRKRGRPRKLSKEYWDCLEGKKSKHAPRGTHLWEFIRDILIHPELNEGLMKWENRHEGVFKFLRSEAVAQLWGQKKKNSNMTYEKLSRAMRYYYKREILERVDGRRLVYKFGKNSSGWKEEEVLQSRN
How it was run: as §1

ELF5 = target: T12, ELF5 (Homo sapiens, UniProt Q9UKW6-2 1-255); settings: protein: recombinant; tags: N-terminal GST; dsDNA, one strand shown
T12 sequence: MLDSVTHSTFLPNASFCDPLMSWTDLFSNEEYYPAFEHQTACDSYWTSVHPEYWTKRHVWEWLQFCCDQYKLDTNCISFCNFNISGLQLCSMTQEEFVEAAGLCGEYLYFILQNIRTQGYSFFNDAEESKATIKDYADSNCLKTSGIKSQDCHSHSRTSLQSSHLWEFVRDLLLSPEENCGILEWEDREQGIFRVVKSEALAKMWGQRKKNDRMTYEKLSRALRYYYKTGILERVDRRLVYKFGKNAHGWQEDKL
How it was run: as §1

Row | Sequence | binding signal (GABPA) | binding signal (ERG) | binding signal (FEV) | binding signal (HSF1) | binding signal (SPIC) | binding signal (CRX) | binding signal (ETV1) | binding signal (ERF) | binding signal (ETV3L) | binding signal (ETS2) | binding signal (ETV7) | binding signal (ELK3) | binding signal (ELK4) | binding signal (ELF3) | binding signal (ELF5)
1 | TTAGGC | 1.02 fold enrichment (6-mer frequency, TF over GST control) | 1.03 fold enrichment (6-mer frequency, TF over GST control) | 1 fold enrichment (6-mer frequency, TF over GST control) | 1.37 fold enrichment (6-mer frequency, TF over GST control) | 1.08 fold enrichment (6-mer frequency, TF over GST control) | 2.06 fold enrichment (6-mer frequency, TF over GST control) | 1.03 fold enrichment (6-mer frequency, TF over GST control) | 1.02 fold enrichment (6-mer frequency, TF over GST control) | 1.01 fold enrichment (6-mer frequency, TF over GST control) | 1.01 fold enrichment (6-mer frequency, TF over GST control) | 1.16 fold enrichment (6-mer frequency, TF over GST control) | – | – | – | –
2 | AGGCTT | 1.02 fold enrichment (6-mer frequency, TF over GST control) | 1.04 fold enrichment (6-mer frequency, TF over GST control) | – | 1.24 fold enrichment (6-mer frequency, TF over GST control) | – | 1.74 fold enrichment (6-mer frequency, TF over GST control) | 1 fold enrichment (6-mer frequency, TF over GST control) | 1.02 fold enrichment (6-mer frequency, TF over GST control) | – | 1.04 fold enrichment (6-mer frequency, TF over GST control) | 1.08 fold enrichment (6-mer frequency, TF over GST control) | 1.05 fold enrichment (6-mer frequency, TF over GST control) | 1.02 fold enrichment (6-mer frequency, TF over GST control) | 1.11 fold enrichment (6-mer frequency, TF over GST control) | 1.02 fold enrichment (6-mer frequency, TF over GST control)
